Measured values taken from the supplement of paper PMC8728848.
About 410 targets per protein were measured; listed, in parts, are those with the strongest signals and a random draw of the rest.

Key:
Test in all cases: glycan array binding signal (z-score within array); higher = stronger binding
Conditions in all cases: glycan notation: IUPAC condensed, linker removed; mutation: D224N
[1] = target: GlcNAc(a1-4)Gal(b1-4)GlcNAc(b1-3)Gal(b1-4)[Fuc(a1-3)]GlcNAc(b1-3)Gal(b1-4)[Fuc(a1-3)]GlcNAc
Outline: (§1)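 The binding signal is a Z-score computed within each array. Data were drawn from 3228 arrays in the Consortium for Functional Glycomics database, restricted to those with a known protein sequence. Scores were averaged over arrays of the same protein sequence at different concentrations or buffers, and over linkers, and negative values can be taken as non-binding.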

[2] = target: GlcNAc(b1-3)Gal(b1-4)GlcNAc(b1-3)Gal(b1-4)GlcNAc(b1-2)Man(a1-3)[GlcNAc(b1-3)Gal(b1-4)GlcNAc(b1-3)Gal(b1-4)GlcNAc(b1-2)Man(a1-6)]Man(b1-4)GlcNAc(b1-4)GlcNAc
Outline: as §1

[3] = target: GlcNAc(b1-3)Gal(b1-4)GlcNAc(b1-3)Gal(b1-4)GlcNAc(b1-2)[GlcNAc(b1-3)Gal(b1-4)GlcNAc(b1-3)Gal(b1-4)GlcNAc(b1-6)]Man(a1-6)[GlcNAc(b1-3)Gal(b1-4)GlcNAc(b1-3)Gal(b1-4)GlcNAc(b1-2)Man(a1-3)]Man(b1-4)GlcNAc(b1-4)[Fuc(a1-6)]GlcNAc
Outline: as §1

[4] = target: GlcNAc(b1-3)Gal(b1-4)GlcNAc(b1-3)Gal(b1-4)GlcNAc(b1-3)Gal(b1-4)GlcNAc(b1-2)Man(a1-3)[GlcNAc(b1-3)Gal(b1-4)GlcNAc(b1-3)Gal(b1-4)GlcNAc(b1-3)Gal(b1-4)GlcNAc(b1-2)Man(a1-6)]Man(b1-4)GlcNAc(b1-4)[Fuc(a1-6)]GlcNAc
Outline: as §1

[5] = target: GlcNAc(b1-3)Gal(b1-4)GlcNAc(b1-3)Gal(b1-4)GlcNAc(b1-3)Gal(b1-4)GlcNAc(b1-3)Gal(b1-4)GlcNAc(b1-2)Man(a1-3)[GlcNAc(b1-3)Gal(b1-4)GlcNAc(b1-3)Gal(b1-4)GlcNAc(b1-3)Gal(b1-4)GlcNAc(b1-3)Gal(b1-4)GlcNAc(b1-2)Man(a1-6)]Man(b1-4)GlcNAc(b1-4)GlcNAc
Outline: as §1

[6] = target: GlcNAc(b1-3)Gal(b1-4)GlcNAc(b1-6)[GlcNAc(b1-3)Gal(b1-3)]GalNAc
Outline: as §1

[7] = target: GlcNAc(b1-4)[GlcNAc(b1-6)]GalNAc
Outline: as §1

[8] = target: Kdn(a2-3)Gal(b1-4)[Fuc(a1-3)]GlcNAc
Outline: as §1

[9] = target: Man(a1-2)Man(a1-2)Man(a1-6)[Man(a1-3)]Man
Outline: as §1

Man(a1-3)[Man(a1-6)]Man = target: Man(a1-3)[Man(a1-6)]Man
Outline: as §1

[10] = target: Man(a1-3)[Man(a1-6)]Man(a1-6)[Man(a1-3)]Man
Outline: as §1

[11] = target: Neu5Ac(a2-3)Gal(b1-4)GlcNAc(b1-3)Gal
Outline: as §1

[12] = target: Neu5Ac(a2-3)Gal(b1-4)GlcNAc(b1-3)Gal(b1-4)[Fuc(a1-3)]GlcNAc
Outline: as §1

[13] = target: Neu5Ac(a2-3)Gal(b1-4)GlcNAc(b1-3)[Neu5Ac(a2-3)Gal(b1-4)GlcNAc(b1-6)]GalNAc
Outline: as §1

[14] = target: Neu5Ac(a2-3)Gal(b1-4)[Fuc(a1-3)]GlcNAc(b1-3)Gal(b1-4)GlcNAc
Outline: as §1

[15] = target: Neu5Ac(a2-3)Gal(b1-4)[Fuc(a1-3)]GlcNAc(b1-6)[Neu5Ac(a2-3)Gal(b1-3)]GalNAc
Outline: as §1

[16] = target: Neu5Ac(a2-3)Gal6S(b1-4)[Fuc(a1-3)]GlcNAc
Outline: as §1

[17] = target: Neu5Ac(a2-6)Gal(b1-4)GlcNAc(b1-2)Man(a1-3)Man(b1-4)GlcNAc(b1-4)GlcNAc
Outline: as §1

[18] = target: Neu5Ac(a2-6)Gal(b1-4)GlcNAc(b1-2)Man(a1-6)[Man(a1-3)]Man(b1-4)GlcNAc(b1-4)GlcNAc
Outline: as §1

[19] = target: Neu5Ac(a2-6)Gal(b1-4)GlcNAc(b1-3)Gal(b1-4)GlcNAc(b1-2)Man(a1-3)[Neu5Ac(a2-6)Gal(b1-4)GlcNAc(b1-3)Gal(b1-4)GlcNAc(b1-2)Man(a1-6)]GalNAc
Outline: as §1

[20] = target: Neu5Ac(a2-6)Gal(b1-4)GlcNAc(b1-3)Gal(b1-4)GlcNAc(b1-3)Gal(b1-4)GlcNAc(b1-2)Man(a1-3)[Neu5Ac(a2-6)Gal(b1-4)GlcNAc(b1-3)Gal(b1-4)GlcNAc(b1-3)Gal(b1-4)GlcNAc(b1-2)Man(a1-6)]GalNAc
Outline: as §1

[21] = target: Neu5Ac(a2-6)Gal(b1-4)GlcNAc(b1-3)GalNAc
Outline: as §1

[22] = target: Neu5Ac(a2-8)Neu5Ac(a2-3)Gal(b1-4)Glc
Outline: as §1

[23] = target: Neu5Ac(a2-8)Neu5Ac(a2-8)Neu5Ac(a2-3)Gal(b1-4)Glc
Outline: as §1

[24] = target: Neu5Ac(a2-8)Neu5Ac(a2-8)Neu5Ac(a2-3)[GalNAc(b1-4)]Gal(b1-4)Glc
Outline: as §1

B1: a L Fucosidase (Thermotoga maritima) (protein)
chain: MASMKPRYKPDWESLREHTVPKWFDKAKFGIFIHWGIYSVPGWATPTGELGKVPMDAWFFQNPYAEWYENSLRIKESPTWEYHVKTYGENFEYEKFADLFTAEKWDPQEWADLFKKAGAKYVIPTTKHHDGFCLWGTKYTDFNSVKRGPKRDLVGDLAKAVREAGLRFGVYYSGGLDWRFTTEPIRYPEDLSYIRPNTYEYADYAYKQVMELVDLYLPDVLWNNMGWPEKGKEDLKYLFAYYYNKHPEGSVNDRWGVPHWDFKTAEYHVNYPGDLPGYKWEFTRGIGLSFGYNRNEGPEHMLSVEQLVYTLVDVVSKGGNLLLNVGPKGDGTIPDLQKERLLGLGEWLRKYGDAIYGTSVWERCCAKTEDGTEIRFTRKCNRIFVIFLGIPTGEKIVIEDLNLSAGTVRHFLTGERLSFKNVGKNLEITVPKKLLETDSITLVLEAVEE
[1]
  glycan array binding signal (z-score): 0.08
[2]
  glycan array binding signal (z-score): 0.079
[3]
  glycan array binding signal (z-score): 0.296
[4]
  glycan array binding signal (z-score): 3.94
[5]
  glycan array binding signal (z-score): -0.204
[6]
  glycan array binding signal (z-score): 1.65
[7]
  glycan array binding signal (z-score): -0.289
[8]
  glycan array binding signal (z-score): 0.051
[9]
  glycan array binding signal (z-score): -0.125
Man(a1-3)[Man(a1-6)]Man
  glycan array binding signal (z-score): 0.332
[10]
  glycan array binding signal (z-score): 0.223
[11]
  glycan array binding signal (z-score): -0.187
[12]
  glycan array binding signal (z-score): 1.75
[13]
  glycan array binding signal (z-score): 0.483
[14]
  glycan array binding signal (z-score): 1.9
[15]
  glycan array binding signal (z-score): 2.83
[16]
  glycan array binding signal (z-score): -0.732
[17]
  glycan array binding signal (z-score): 1.99
[18]
  glycan array binding signal (z-score): 0.081
[19]
  glycan array binding signal (z-score): 2.02
[20]
  glycan array binding signal (z-score): 10.5
[21]
  glycan array binding signal (z-score): 1.83
[22]
  glycan array binding signal (z-score): -0.893
[23]
  glycan array binding signal (z-score): 0.654
[24]
  glycan array binding signal (z-score): 0.362
